# Measurements: PubChem BioAssay (Tox21)
# Records with an inconclusive call do not appear. Entries that show only a call come without a potency. Active and inactive are the calls of the source. The call rests on the fitted dose curve.
# Assay: p53 small molecule agonists, cell-based qHTS assay: qHTS cell viability counter screen (AID 1963581); further: nearly all actives have a fitted effect of over 45% in size
# Conditions: p53RE-bla HCT-116 viability, ATP luminescence, 16 h; series mostly up to 66 µM
# Description: National Center for Advancing Translational Sciences [NCATS]
# Division of Preclinical Innovation [DPI]
# U.S. Environmental Protection Agency [EPA]
# National Institutes of Environmental Health Sciences [NIEHS]
# National Toxicology Program [NTP]
# U.S. Food and Drug Administration [FDA]
# p53, a tumor suppressor protein, is activated following cellular insult, including DNA damage and other cellular stresses. The activation of p53 regulates cell fate by inducing DNA repair, cell cycle arrest, apoptosis, or cellular senescence. The activation of p53, therefore, is a good indicator of DNA damage and other cellular stresses. The CellSensor p53RE-bla HCT-116 cell line (Invitrogen) contains a stably integrated beta-lactamase reporter gene under control of the p53 response elements. The activation of the reporter gene under culture conditions can be detected by fluorescence intensity. This cell line was used to screen the Tox21 compound library in a 1536-well plate format and to identify agonists that activate the p53 signaling pathway. The cytotoxicity of the Tox21 compound library against the p53 RE-bla HCT-116 cell line was tested in parallel by measuring the intra cellular ATP content in the same wells.
# Tox21 Assay Protocol Summary:
# The p53RE-bla cells were dispensed at 4,000 cells/5 ul/well in 1536-well black wall/clear bottom plates using a Multidrop dispenser. After the assay plates were incubated at a 37 C/5% CO2 incubator for 5 hours, 23 nL of compounds dissolved in DMSO, positive controls or DMSO only was transferred to the assay plate by a pin tool. The plates were incubated at 37 C for 16 hours. After 1 uL of LiveBLAzerTM B/G FRET substrate was added using a Flying Reagent Dispenser, the plates were incubated at room temperature for 2 hours, and fluorescence intensity was measured by an Envision plate reader. For cell viability readout that measures cytotoxicity, 4 ul/well of CellTiter-Glo reagent was added into the assay plates using a Flying Reagent Dispenser. After 30 min incubation at room temperature, the luminescence intensity in the plates was measured using a ViewLux plate reader.
row,SMILES,Potency
1,F[B-](F)(F)F,inactive
2,CCCCCCCCCCCCS,inactive
3,CCCOC(=O)c1ccccc1,inactive
4,COc1ccc2[nH]cc(CCNC(C)=O)c2c1,inactive
5,CCc1cccc2c3c([nH]c12)C(CC)(CC(=O)O)OCC3 (stereo not given),inactive
6,CCC(C)(C)C(=O)O[C@H]1C[C@@H](C)C=C2C=C[C@H](C)[C@H](CC[C@@H]3C[C@@H](O)CC(=O)O3)[C@H]21,inactive
7,COC(C)COC(C)COC(C)CO (stereo not given),inactive
8,Cc1cn([C@H]2C[C@H](N=[N+]=[N-])[C@@H](CO)O2)c(=O)[nH]c1=O,inactive
9,OCCO,inactive
10,O=C(O)c1ccc(C(=O)O)cc1,inactive
11,O=S1(=O)CCCO1,inactive
12,Cc1ccc2c(n1)Oc1ccc(C(C)C(=O)OCC(=O)N(C)C)cc1C2 (stereo not given),inactive
13,c1ccc2c(c1)[nH]c1ccccc12,inactive
14,NNCCc1ccccc1,inactive
15,Cc1cc(C)nc(NS(=O)(=O)c2ccc(N)cc2)n1,inactive
16,Cc1ccc(N)c(S(=O)(=O)O)c1,inactive
17,O=C(O)c1cn(-c2ccc(F)cc2)c2cc(N3CCNCC3)c(F)cc2c1=O,inactive
18,C=C(C)C(=O)OCCCCCC,inactive
19,Cc1cc(C(C)(C)C)c(O)c(C(C)(C)C)c1,inactive
20,c1ccc(Oc2ccccc2)cc1,inactive

row,SMILES,Potency
1,CCCCC(CC)COC(=O)CS (stereo not given),inactive
2,CCCN(CCC)S(=O)(=O)c1ccc(C(=O)O)cc1,inactive
3,CCn1c2ccccc2c2cc(N)ccc21,inactive
4,Cc1ccc(S(=O)(=O)NCl)cc1,inactive
5,CN(C)CCOC(C)(c1ccccc1)c1ccccn1 (stereo not given),inactive
6,COc1ccc(OC)cc1,inactive
7,CC(O)CC(C)(C)O (stereo not given),inactive
8,CCCCCCCC(=O)OC,inactive
9,CCc1cccc(C)c1N,inactive
10,CC(C)CC(=O)CC(C)CC(C)C (stereo not given),inactive
11,C=CC(=O)NC(C)(C)CS(=O)(=O)O,inactive
12,OC[C@@H](O)[C@@H](O[C@@H]1O[C@H](CO)[C@H](O)[C@H](O)[C@H]1O)[C@H](O)[C@@H](O)CO,inactive
13,CCOCC(=O)O,inactive
14,O=C(O)CS,inactive
15,CCCCCCCCCC(=O)O,inactive
16,C[C@]12CCC(=O)C=C1CC[C@@H]1[C@@H]2C(=O)C[C@@]2(C)[C@H]1CC[C@]2(O)C(=O)CO,inactive
17,Cc1ccc2ncccc2c1,inactive
18,CC(CCO)CC(C)(C)C (stereo not given),inactive
19,Cc1cnc(NC(=O)C2=C(O)c3ccccc3S(=O)(=O)N2C)s1,inactive
20,CCCC(O)C(CC)CO (stereo not given),inactive
